Measurements taken from PubChem BioAssay (NCI).
About 83,000 compounds went through this panel and 20% of them were active in at least one assay; those are over-represented in the sample as a whole.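 How to read the values: 0–100, growth inhibition (40 = 60% inhibited); 0, no net growth; -100 to 0, cell death (-40 = 40% of starting cells died; -100 = all dead).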 Unmarked numbers belong to inactive results. Active and inactive are the calls of the source. How the source made its calls: active means growth percent below 10; inactive means the rest.

Legend:
Experiment in all cases: NCI-60 one-dose screen, 48 h (100 = growth as untreated, 0 = no growth, -100 = all killed)
Settings in all cases: 10 µM
NCI-H23 lung = tested on: NCI-H23 lung
NCI-H226 lung = tested on: NCI-H226 lung
NCI-H322M lung = tested on: NCI-H322M lung
HOP-62 NSCLC = tested on: HOP-62 NSCLC
NCI-H460 lung = tested on: NCI-H460 lung
HOP-92 NSCLC = tested on: HOP-92 NSCLC
NCI-H522 lung = tested on: NCI-H522 lung
A549/ATCC NSCLC = tested on: A549/ATCC NSCLC
786-0 renal = tested on: 786-0 renal
COLO 205 colon = tested on: COLO 205 colon

SMILES | growth (NCI-H23 lung) | growth (NCI-H226 lung) | growth (NCI-H322M lung) | growth (HOP-62 NSCLC) | growth (NCI-H460 lung) | growth (HOP-92 NSCLC) | growth (NCI-H522 lung) | growth (A549/ATCC NSCLC) | growth (786-0 renal) | growth (COLO 205 colon)
COc1ccc(CCN2C(=O)/C(=C/c3csc(C#N)n3)SC2=S)cc1 | 24.3% | 98.5% | 86.4% | 83.5% | 68.2% | -5.5% (active) | -69.8% (active) | 89% | -55.2% (active) | -75% (active)
COc1ccc(OC)c(-c2cc(-c3c[nH]c4ccccc34)nc(N)c2C#N)c1 | -9.65% (active) | 14% | 24.8% | 10% (active) | -42.5% (active) | -36.8% (active) | -5.53% (active) | 21.1% | -52.3% (active) | -23.2% (active)
O=C(CSc1nnc(-c2ccc3nc(-c4ccccc4)[nH]c3c2)o1)Nc1ccc(Cl)cc1 | 21.4% | 31.4% | 63.9% | 62.9% | 48.8% | 79.1% | 28.7% | 57.1% | 16.9% | 73.2%
CC1CC(c2ccc(N(C)C)cc2)=NN1c1nc(O)c(C2=c3cc(Br)ccc3=NC2=O)s1 (stereo not given) | 1.13% (active) | 77.8% | 112% | 92.7% | 63.8% | 83.8% | 70.2% | 72.6% | 94% | 99.7%
CN1CCN(c2ccc(Nc3nc(NCCCNC(=O)C4CCCCC4)c4sccc4n3)cc2)CC1 | 60.3% | 81.6% | 70% | 72.4% | 52.9% | 25.4% | 79.4% | 59.5% | 3.18% (active) | 68.8%
COc1ccc(-c2cc(C(=O)N=Nc3c(O)[nH]c4ccc(F)cc34)c3ccccc3n2)cc1 | 44.4% | 68.3% | 76.4% | 110% | 44.2% | 87.1% | 70.8% | 88.3% | 63.5% | 103%
Cc1ccc(-c2cc(C(=O)N=Nc3c(O)[nH]c4ccc(Br)cc34)c3ccccc3n2)cc1 | 51.2% | 65.3% | 80.9% | 86.1% | 47.3% | 87.6% | 78.7% | 85.8% | 88.6% | 108%
CN1CCN(c2ccc(C(=O)/C=C/c3cc(Br)ccc3F)cc2)CC1 | 49.4% | 61.6% | 93.3% | 77.1% | 67.2% | 31.6% | 66.4% | 28.5% | 27.1% | 34.8%
CC1(C)CC[C@]23CC[C@]4(C)[C@H](CC[C@@H]5[C@@]6(C)CC[C@H](N)C(C)(C)[C@@H]6CC[C@]54C)[C@H]2[C@H]1OC3=O | -94.7% (active) | -90% (active) | -99.5% (active) | -77.2% (active) | -13.9% (active) | -65.5% (active) | -85.5% (active) | -88.9% (active) | -94.8% (active) | -69.5% (active)
C=CCn1c(SCC(=O)Nc2ccc(C(=O)/C=C/c3ccccc3)cc2)nnc1-c1c[nH]c2ccccc12 | 68.3% | 35.4% | 79.5% | 74.1% | 78.6% | 70.4% | 60.6% | 63.5% | 79.1% | 59.7%
COC(=O)C(Cc1ccc(O)c(O)c1)NC(=O)C(CSC/C=C(\C)CCCC(C)CCCC(C)CCCC(C)C)NC(C)=O (stereo not given) | 31.1% | 30.3% | 67.1% | 26.5% | 18.9% | 18.5% | -85.6% (active) | 18.9% | 51.4% | 3.84% (active)
CSc1nc(-c2cccc(C)c2)c2cc(-c3ccccc3)n(C)c2n1 | 15.8% | 40.7% | 56.2% | 37.4% | 10.8% | -8.91% (active) | -11.8% (active) | 26.8% | 20% | 18.7%
